40 molecules from PMC9911399, “Two distinct binding modes provide the RNA-binding protein RbFox with extraordinary sequence specificity” can be followed below.

Substitutions are numbered along the chain they refer to; changes in the protein carry UniProt numbers. In all, about 16,000 sequences were measured (“ka relative to ugcaugu”: median about 0.0091, highest 2% from about 0.032 on). The entries come from a sample that favours the highest values as a whole.

First the molecules themselves.
T1: RBFOX1 RRM (Homo sapiens, UniProt Q9NWB1 109-208)
T1 sequence: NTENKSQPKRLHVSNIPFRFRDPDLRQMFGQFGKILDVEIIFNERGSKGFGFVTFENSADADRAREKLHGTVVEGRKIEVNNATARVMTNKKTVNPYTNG

B1: GUGUAAG (DNA:RNA)
RNA: GGGAGACCGGAAUUCAGAUUGUCCGUGUAAGUUAAAUCCCGUCGUAGCCACCA
DNA 1: CAATCTGAATTCCGGTCTCCC
DNA 2: TGGTGGCTACGACGGGATT
B2: UAGUACG (DNA:RNA)
RNA: B1 RNA with G25U, U26A, A30C
DNA 1: CAATCTGAATTCCGGTCTCCC
DNA 2: TGGTGGCTACGACGGGATT
B3: CAGUGCA (DNA:RNA)
RNA: B1 RNA with G25C, U26A, A29G, A30C, G31A
DNA 1: CAATCTGAATTCCGGTCTCCC
DNA 2: TGGTGGCTACGACGGGATT
B4: GCCCCCA (DNA:RNA)
RNA: B1 RNA with U26C, G27C, U28C, A29C, A30C, G31A
DNA 1: CAATCTGAATTCCGGTCTCCC
DNA 2: TGGTGGCTACGACGGGATT
B5: UAGUAAA (DNA:RNA)
RNA: B1 RNA with G25U, U26A, G31A
DNA 1: CAATCTGAATTCCGGTCTCCC
DNA 2: TGGTGGCTACGACGGGATT
B6: GAUAUAC (DNA:RNA)
RNA: B1 RNA with U26A, G27U, U28A, A29U, G31C
DNA 1: CAATCTGAATTCCGGTCTCCC
DNA 2: TGGTGGCTACGACGGGATT
B7: AGUAAAU (DNA:RNA)
RNA: B1 RNA with G25A, U26G, G27U, U28A, G31U
DNA 1: CAATCTGAATTCCGGTCTCCC
DNA 2: TGGTGGCTACGACGGGATT
B8: GCAUUGG (DNA:RNA)
RNA: B1 RNA with U26C, G27A, A29U, A30G
DNA 1: CAATCTGAATTCCGGTCTCCC
DNA 2: TGGTGGCTACGACGGGATT
B9: GCCAUGG (DNA:RNA)
RNA: B1 RNA with U26C, G27C, U28A, A29U, A30G
DNA 1: CAATCTGAATTCCGGTCTCCC
DNA 2: TGGTGGCTACGACGGGATT
B10: CGCAUGG (DNA:RNA)
RNA: B1 RNA with G25C, U26G, G27C, U28A, A29U, A30G
DNA 1: CAATCTGAATTCCGGTCTCCC
DNA 2: TGGTGGCTACGACGGGATT
B11: CUUGGUG (DNA:RNA)
RNA: B1 RNA with G25C, G27U, U28G, A29G, A30U
DNA 1: CAATCTGAATTCCGGTCTCCC
DNA 2: TGGTGGCTACGACGGGATT
B12: AGGGUAG (DNA:RNA)
RNA: B1 RNA with G25A, U26G, U28G, A29U
DNA 1: CAATCTGAATTCCGGTCTCCC
DNA 2: TGGTGGCTACGACGGGATT
B13: CGGGCUC (DNA:RNA)
RNA: B1 RNA with G25C, U26G, U28G, A29C, A30U, G31C
DNA 1: CAATCTGAATTCCGGTCTCCC
DNA 2: TGGTGGCTACGACGGGATT
B14: GGGGCUG (DNA:RNA)
RNA: B1 RNA with U26G, U28G, A29C, A30U
DNA 1: CAATCTGAATTCCGGTCTCCC
DNA 2: TGGTGGCTACGACGGGATT
B15: CGGGGGC (DNA:RNA)
RNA: B1 RNA with G25C, U26G, U28G, A29G, A30G, G31C
DNA 1: CAATCTGAATTCCGGTCTCCC
DNA 2: TGGTGGCTACGACGGGATT
B16: GGGGCUC (DNA:RNA)
RNA: B1 RNA with U26G, U28G, A29C, A30U, G31C
DNA 1: CAATCTGAATTCCGGTCTCCC
DNA 2: TGGTGGCTACGACGGGATT
B17: ACCGGGC (DNA:RNA)
RNA: GGGAGACCGGAAUUCAGAUUGUCCACCGGGCUUAAAUCCCGUCGUAGCCACCA
DNA 1: CAATCTGAATTCCGGTCTCCC
DNA 2: TGGTGGCTACGACGGGATT
B18: CGGGCUG (DNA:RNA)
RNA: B1 RNA with G25C, U26G, U28G, A29C, A30U
DNA 1: CAATCTGAATTCCGGTCTCCC
DNA 2: TGGTGGCTACGACGGGATT
B19: GGGCUGU (DNA:RNA)
RNA: B1 RNA with U26G, U28C, A29U, A30G, G31U
DNA 1: CAATCTGAATTCCGGTCTCCC
DNA 2: TGGTGGCTACGACGGGATT
B20: CCCGGGC (DNA:RNA)
RNA: B17 RNA with A25C
DNA 1: CAATCTGAATTCCGGTCTCCC
DNA 2: TGGTGGCTACGACGGGATT
B21: GGGCUCU (DNA:RNA)
RNA: B1 RNA with U26G, U28C, A29U, A30C, G31U
DNA 1: CAATCTGAATTCCGGTCTCCC
DNA 2: TGGTGGCTACGACGGGATT
B22: UUUCUAU (DNA:RNA)
RNA: B1 RNA with G25U, G27U, U28C, A29U, G31U
DNA 1: CAATCTGAATTCCGGTCTCCC
DNA 2: TGGTGGCTACGACGGGATT
B23: UGCAUCU (DNA:RNA)
RNA: B17 RNA with A25U, C26G, G28A, G29U, G30C, C31U
DNA 1: CAATCTGAATTCCGGTCTCCC
DNA 2: TGGTGGCTACGACGGGATT
B24: AUCCGAU (DNA:RNA)
RNA: B17 RNA with C26U, G28C, G30A, C31U
DNA 1: CAATCTGAATTCCGGTCTCCC
DNA 2: TGGTGGCTACGACGGGATT
B25: ACAACUC (DNA:RNA)
RNA: B17 RNA with C27A, G28A, G29C, G30U
DNA 1: CAATCTGAATTCCGGTCTCCC
DNA 2: TGGTGGCTACGACGGGATT
B26: GCCAUCC (DNA:RNA)
RNA: B17 RNA with A25G, G28A, G29U, G30C
DNA 1: CAATCTGAATTCCGGTCTCCC
DNA 2: TGGTGGCTACGACGGGATT
B27: CGCUAUU (DNA:RNA)
RNA: B1 RNA with G25C, U26G, G27C, A30U, G31U
DNA 1: CAATCTGAATTCCGGTCTCCC
DNA 2: TGGTGGCTACGACGGGATT
B28: UAGAUGA (DNA:RNA)
RNA: B17 RNA with A25U, C26A, C27G, G28A, G29U, C31A
DNA 1: CAATCTGAATTCCGGTCTCCC
DNA 2: TGGTGGCTACGACGGGATT
B29: UCCUGGG (DNA:RNA)
RNA: B17 RNA with A25U, G28U, C31G
DNA 1: CAATCTGAATTCCGGTCTCCC
DNA 2: TGGTGGCTACGACGGGATT
B30: UGGUUCU (DNA:RNA)
RNA: B1 RNA with G25U, U26G, A29U, A30C, G31U
DNA 1: CAATCTGAATTCCGGTCTCCC
DNA 2: TGGTGGCTACGACGGGATT
B31: CCCCUGG (DNA:RNA)
RNA: B17 RNA with A25C, G28C, G29U, C31G
DNA 1: CAATCTGAATTCCGGTCTCCC
DNA 2: TGGTGGCTACGACGGGATT
B32: UGGUUUU (DNA:RNA)
RNA: B1 RNA with G25U, U26G, A29U, A30U, G31U
DNA 1: CAATCTGAATTCCGGTCTCCC
DNA 2: TGGTGGCTACGACGGGATT
B33: CUGGUUC (DNA:RNA)
RNA: B17 RNA with A25C, C26U, C27G, G29U, G30U
DNA 1: CAATCTGAATTCCGGTCTCCC
DNA 2: TGGTGGCTACGACGGGATT
B34: UGCUGGG (DNA:RNA)
RNA: B17 RNA with A25U, C26G, G28U, C31G
DNA 1: CAATCTGAATTCCGGTCTCCC
DNA 2: TGGTGGCTACGACGGGATT
B35: UGGGUUU (DNA:RNA)
RNA: B17 RNA with A25U, C26G, C27G, G29U, G30U, C31U
DNA 1: CAATCTGAATTCCGGTCTCCC
DNA 2: TGGTGGCTACGACGGGATT
B36: CUGGGUU (DNA:RNA)
RNA: B17 RNA with A25C, C26U, C27G, G30U, C31U
DNA 1: CAATCTGAATTCCGGTCTCCC
DNA 2: TGGTGGCTACGACGGGATT
B37: UGUUGGG (DNA:RNA)
RNA: B17 RNA with A25U, C26G, C27U, G28U, C31G
DNA 1: CAATCTGAATTCCGGTCTCCC
DNA 2: TGGTGGCTACGACGGGATT
B38: UGGGGGG (DNA:RNA)
RNA: B17 RNA with A25U, C26G, C27G, C31G
DNA 1: CAATCTGAATTCCGGTCTCCC
DNA 2: TGGTGGCTACGACGGGATT
B39: UGGGUUG (DNA:RNA)
RNA: B1 RNA with G25U, U26G, U28G, A29U, A30U
DNA 1: CAATCTGAATTCCGGTCTCCC
DNA 2: TGGTGGCTACGACGGGATT
B40: UGGGUUC (DNA:RNA)
RNA: B17 RNA with A25U, C26G, C27G, G29U, G30U
DNA 1: CAATCTGAATTCCGGTCTCCC
DNA 2: TGGTGGCTACGACGGGATT

This experiment concerns the target T1, RBFOX1 RRM. The experiment can be described thus: EMSA; HiTS-Eq, 1 nM pool, 10 min; buffer printed only for the single-RNA assays: 10 mM Tris pH 7.5, 150 mM NaCl, 3.4 mM EDTA, 0.001% NP-40, 30 C. The settings on record: tags: His6 N-terminal (pET28a); label: 5' 32P. In a few lines: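 A pool of RNA with 7 randomized nucleotides, 5′-radiolabelled and with DNA-annealed flanks, was equilibrated at 1 nM for 10 min in 50 µL with purified RbFox RRM, wild type or mutant, across increasing protein concentrations. Free RNA was separated by 8% native PAGE, excised, reverse-transcribed, barcoded by PCR and sequenced. Relative association constants were obtained from read-count changes of each RNA species versus the control reaction and normalised to the cognate motif.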
For B1, the binding signal was 0.0113 KA relative to UGCAUGU.
As for B2, the binding signal was 0.0135 KA relative to UGCAUGU.
As to B3, the binding signal was 0.0149 KA relative to UGCAUGU.
B4: the binding signal is 0.00457 KA relative to UGCAUGU.
Take B5: the binding signal was 0.00712 KA relative to UGCAUGU.
As for B6, the binding signal was 0.00528 KA relative to UGCAUGU.
On to B7, for which the binding signal is 0.00281 KA relative to UGCAUGU.
With B8, the binding signal is 0.0185 KA relative to UGCAUGU.
As for B9, the binding signal is 0.0159 KA relative to UGCAUGU.
On to B10, for which the binding signal is 0.582 KA relative to UGCAUGU.
As to B11, the binding signal was 0.0206 KA relative to UGCAUGU.
For B12, the binding signal is 0.0176 KA relative to UGCAUGU.
Consider B13, for which the binding signal was 0.0209 KA relative to UGCAUGU.
In the case of B14 it was 0.0461 KA relative to UGCAUGU; in that of B15, 0.0168 KA relative to UGCAUGU.
As to B16, the binding signal is 0.0466 KA relative to UGCAUGU.
Turning to B17, the binding signal was 0.0122 KA relative to UGCAUGU.
Regarding B18, the binding signal was 0.0324 KA relative to UGCAUGU.
On to B19, for which the binding signal was 0.0234 KA relative to UGCAUGU.
B20: the binding signal is 0.00898 KA relative to UGCAUGU.
On to B21, for which the binding signal is 0.0214 KA relative to UGCAUGU.
The value for B22 was 0.00863 KA relative to UGCAUGU; that for B23 was 0.0208 KA relative to UGCAUGU; that for B24 was 0.00393 KA relative to UGCAUGU.
On to B25, for which the binding signal is 0.00147 KA relative to UGCAUGU.
As for B26, the binding signal was 0.00701 KA relative to UGCAUGU.
For the molecule B27, the binding signal was 0.00582 KA relative to UGCAUGU.
Take B28: the binding signal is 0.0121 KA relative to UGCAUGU.
Consider B29, for which the binding signal is 0.00619 KA relative to UGCAUGU.
Consider B30, for which the binding signal was 0.019 KA relative to UGCAUGU.
For B31, the binding signal is 0.0109 KA relative to UGCAUGU.
For the molecule B32, the binding signal is 0.0278 KA relative to UGCAUGU.
For the molecule B33, the binding signal is 0.0321 KA relative to UGCAUGU.
Consider B34, for which the binding signal was 0.0153 KA relative to UGCAUGU.
With B35, the binding signal was 0.0379 KA relative to UGCAUGU.
Turning to B36, the binding signal is 0.0262 KA relative to UGCAUGU.
As for B37, the binding signal was 0.00877 KA relative to UGCAUGU.
Turning to B38, the binding signal is 0.0192 KA relative to UGCAUGU.
As to B39, the binding signal is 0.0558 KA relative to UGCAUGU.
Turning to B40, the binding signal was 0.0352 KA relative to UGCAUGU.
